PubChem BioAssay (EPA / NIEHS)
Records with an inconclusive call do not appear. Calls of active or inactive are those of the source. The calls were made as follows: active = hit-call score of the fitted dose curve at least 0.9, where 1 is the maximum; inconclusive = response in the unintended direction; inactive = score below 0.9.

Each molecule was assayed against Nuclear receptor subfamily 4 group A member 2 (Homo sapiens) (UniProt P43354) (assay: ATG_NURR1_TRANS: Attagene TRANS-FACTORIAL HepG2 Assay for human Nuclear Receptor Related Protein 1 (NURR1) (AID 2282985)). Conditions: HepG2 Attagene TRANS reporter, mRNA readout.
Sequence of Nuclear receptor subfamily 4 group A member 2 (Homo sapiens) (P43354 whole entry, looked up): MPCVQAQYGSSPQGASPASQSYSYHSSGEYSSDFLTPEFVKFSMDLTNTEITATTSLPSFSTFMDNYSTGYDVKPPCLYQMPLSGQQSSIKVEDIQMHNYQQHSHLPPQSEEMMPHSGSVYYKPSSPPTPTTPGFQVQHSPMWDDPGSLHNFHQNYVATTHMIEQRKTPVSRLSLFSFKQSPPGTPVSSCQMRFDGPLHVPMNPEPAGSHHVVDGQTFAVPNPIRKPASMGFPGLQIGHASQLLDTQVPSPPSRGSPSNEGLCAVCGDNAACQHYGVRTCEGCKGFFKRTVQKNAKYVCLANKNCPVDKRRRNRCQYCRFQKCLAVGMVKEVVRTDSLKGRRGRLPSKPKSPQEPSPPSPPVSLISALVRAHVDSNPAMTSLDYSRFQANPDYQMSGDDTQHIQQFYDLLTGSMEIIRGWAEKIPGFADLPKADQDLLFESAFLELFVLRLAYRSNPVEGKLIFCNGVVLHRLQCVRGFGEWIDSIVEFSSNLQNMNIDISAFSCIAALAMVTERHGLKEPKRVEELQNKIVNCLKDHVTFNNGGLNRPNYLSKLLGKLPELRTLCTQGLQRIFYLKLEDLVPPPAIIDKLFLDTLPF
Procedure: ATG_TRANS is a cell-based, multiplexed-readout assay that uses HepG2, a human liver cell line, with measurements taken at 24 hours after chemical dosing in a 24-well plate.ATG_NURR1_TRANS is one of 30 assay component(s) measured or calculated from the ATG_TRANS assay. It is designed to make measurements of mRNA induction, a form of inducible reporter, as detected with fluorescence intensity signals by Reverse transcription polymerase chain reaction (RT-PCR) and Capillary electrophoresis technology.Data from the assay component ATG_NURR1_TRANS was analyzed into 1 assay endpoint. This assay endpoint, ATG_NURR1_TRANS, was analyzed in the positive analysis fitting direction relative to DMSO as the negative control and baseline of activity. Using a type of inducible reporter, measures of mRNA for gain-of-signal activity can be used to understand the reporter gene at the transcription factor-level as they relate to the gene NR4A2. Furthermore, this assay endpoint can be referred to as a primary readout, because this assay has produced multiple assay endpoints where this one serves a reporter gene function. To generalize the intended target to other relatable targets, this assay endpoint is annotated to the nuclear receptor intended target family, where the subfamily is orphan.
Human liver HepG2 cells are transiently transfected with multiple reporter transcription units (MRTUs) in 6-well plates using FuGene 6 reagent (Roche; 3 ml FuGene/1 mg DNA). The MRTU constructs are regulated by a cis-regulating element (promoter). […] A major difference between the CIS and TRANS system is that in CIS activities of endogenous TFs are measured, whereas the TRANS assay evaluates changes in activities of exogenous, chimeric NR-Gal4 proteins. […] At the end of 24 hour incubation, total RNA was isolated using TriZol reagent (Invitrogen). The isolated RNA is then reverse-transcribed using oligo(dT) primer and Mo-MLV reverse transcriptase (Invitrogen) with DNAse I (Ambion) treatment for 30 min. The one-tenth of the produced cDNA was amplified by PCR using Taq DNA polymerase (Invitrogen) and two reporter sequence-specific primers. The PCR products were fluorescently labeled by primer extension with 6-arboxyfluorescein (6-FAM) 5'-labeled reporter sequence-specific primer (2 min at 95 C, 20 s at 68 C and 10 min at 72 C) and these products were digested with 5U of HpaI (New England Biolabs) for 2h at 37 C. The fragments were purified using Qiaquick PCR columns (Qiagen), analyzed on an ABI 3130xL genetic analyzer (Applied Biosystems) with peak positions identified by using a set of X-rhodamine (ROX)-labeled MapMarker1000 molecular weight standards (BioVentures). The raw capillary electrophoresis data was processed using Attagraph software (Attagene).

**Q.** Which outcome does the source give for COCC(=O)O here?
**A.** The outcome was “inactive”.

**Q.** How did the outcome turn out when O=S(=O)(O)c1ccc(Nc2nc(Nc3ccc(C=Cc4ccc(Nc5nc(Nc6ccc(S(=O)(=O)O)cc6)nc(N(CCO)CCO)n5)cc4S(=O)(=O)O)c(S(=O)(=O)O)c3)nc(N(CCO)CCO)n2)cc1 was run?
**A.** The outcome was “inactive”.

**Q.** Which outcome does the source give for N#Cc1ccc(C2CCCc3cncn32)cc1 (stereo not given) here?
**A.** The outcome was “inactive”.

**Q.** How did the outcome turn out when CC(=O)c1ccc(S(=O)(=O)NC(=O)NC2CCCCC2)cc1 was run?
**A.** Its outcome is “inactive”.

**Q.** Which outcome does the source give for O=C1CCCCCCCCCCC1 here?
**A.** Its outcome is “inactive”.

**Q.** For O=C(O)c1ccc2c(c1)C(=O)OC2=O, which outcome is on record?
**A.** The outcome was “inactive”.

**Q.** Which outcome does the source give for O=C(O)CCC(=O)O here?
**A.** The outcome was “inactive”.

**Q.** Which AC50 does the source give for CCCCCCCCCCCCCCCCCCOS(=O)(=O)O here?
**A.** The AC50 was 179 µM (active).

**Q.** CCOC(=O)OC(=O)OCC was tested. Which outcome did it give?
**A.** The outcome was “inactive”.

**Q.** O=C(O)/C=C/c1ccccc1 was tested. Which outcome did it give?
**A.** Its outcome is “inactive”.

**Q.** Which outcome does the source give for CCOC(=O)c1ccccc1C here?
**A.** The outcome was “inactive”.

**Q.** For C=C(C)C(=O)OCC(O)COc1ccc(C(C)(C)c2ccc(OCC(O)COC(=O)C(=C)C)cc2)cc1 (stereo not given), which AC50 is on record?
**A.** Its AC50 is 27.4 µM (active).

**Q.** Cc1cccc(C(C)(C)C)c1O was tested. Which outcome did it give?
**A.** The outcome was “inactive”.

**Q.** How did the outcome turn out when CC/C=C\CCOC(=O)c1ccccc1O was run?
**A.** Its outcome is “inactive”.

**Q.** With CCCCCCCCCCCCCC(=O)OC(C)C as the molecule, how does the outcome read?
**A.** The outcome was “inactive”.

**Q.** Which outcome does the source give for CC(C)=CCl here?
**A.** The outcome was “inactive”.

**Q.** How did the outcome turn out when CCCCCCCO was run?
**A.** The outcome was “inactive”.

**Q.** For O=c1c(O)c(-c2ccc(O)cc2O)oc2cc(O)cc(O)c12, which outcome is on record?
**A.** The outcome was “inactive”.

**Q.** With CC(C)=CCCC(C)=CC#N as the molecule, how does the outcome read?
**A.** The outcome was “inactive”.

**Q.** How did the outcome turn out when Clc1cc(Cl)c(Cl)c(Cl)c1Cl was run?
**A.** The outcome was “inactive”.

**Q.** CCN(CC)c1cccc(C)c1 was tested. Which outcome did it give?
**A.** The outcome was “inactive”.

**Q.** CCOc1ccc(NC(N)=O)cc1 was tested. Which outcome did it give?
**A.** Its outcome is “inactive”.

**Q.** For C=CC(=O)OCCCCCCOC(=O)C=C, which outcome is on record?
**A.** The outcome was “inactive”.

**Q.** CCCCOC(=O)C(C)CC (stereo not given) was tested. Which outcome did it give?
**A.** The outcome was “inactive”.

**Q.** With O=C(O)C(F)(F)C(F)(F)C(F)(F)C(F)(F)C(=O)O as the molecule, how does the outcome read?
**A.** Its outcome is “inactive”.

**Q.** Cc1ccc2c(c1)CCCN2 was tested. Which outcome did it give?
**A.** Its outcome is “inactive”.

**Q.** How did the outcome turn out when CC1=NN(c2ccc(S(=O)(=O)O)cc2)C(=O)C1N=Nc1ccccc1 (stereo not given) was run?
**A.** Its outcome is “inactive”.

**Q.** C=CCCCCCCCCOC(C)=O was tested. Which outcome did it give?
**A.** The outcome was “inactive”.

**Q.** Cc1c(C(=O)c2c[nH]n(C)c2=O)ccc(S(C)(=O)=O)c1C1=NOCC1 was tested. Which outcome did it give?
**A.** Its outcome is “inactive”.

**Q.** CC(C)(C)N was tested. Which outcome did it give?
**A.** Its outcome is “inactive”.

**Q.** For CC(=O)/C=C/C1C(C)=CCCC1(C)C (stereo not given), which outcome is on record?
**A.** The outcome was “inactive”.

**Q.** With CCCCC1CCC(=O)O1 (stereo not given) as the molecule, how does the outcome read?
**A.** Its outcome is “inactive”.

**Q.** How did the outcome turn out when CCCCC(C=O)CC (stereo not given) was run?
**A.** The outcome was “inactive”.

**Q.** Nc1ccnc(=O)[nH]1 was tested. Which outcome did it give?
**A.** Its outcome is “inactive”.

**Q.** How did the outcome turn out when CC1(C)[C@@H]2CC[C@@]1(C)C(=O)C2 was run?
**A.** The outcome was “inactive”.

**Q.** How did the outcome turn out when CCCCCCC=O was run?
**A.** The outcome was “inactive”.

**Q.** With C=C(C)C1CC=C(C)CC1 (stereo not given) as the molecule, how does the outcome read?
**A.** Its outcome is “inactive”.

**Q.** With CC1=C(O)C(=O)C(C)O1 (stereo not given) as the molecule, how does the outcome read?
**A.** The outcome was “inactive”.

**Q.** With CCC[Si](OC)(OC)OC as the molecule, how does the outcome read?
**A.** The outcome was “inactive”.

**Q.** Which outcome does the source give for COC(OC)(C(=O)c1ccccc1)c1ccccc1 here?
**A.** The outcome was “inactive”.
